Results published in the supplement of paper PMC8253809.
“And” between values parts separate entries of the source, which are not always exact repeats. Equal entries are not always repeated.

Experiments:
Assay in all cases: growth inhibition (% activity, log2 RLU normalised to DMSO / staurosporine); higher = more growth inhibition
Conditions in all cases: 33 µM
DIPGX29 = test system: DIPGX29 (H3.3 K27M diffuse intrinsic pontine glioma line)
How it was run: (§1)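 The growth-inhibition value is the median over replicates. pHGG cell lines and H9-derived neural stem cells on Geltrex-coated 384-well plates received approved drugs by pin tool at a single final concentration of about 33 μM, in triplicate, for 7 days at 37 °C, 5% CO2. CellTiter-Glo luminescence was log2-transformed and normalised per plate to % activity between solvent and positive control wells.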

DIPGX37 = test system: DIPGX37 (H3.3 K27M diffuse intrinsic pontine glioma line)
How it was run: as §1

DIPGX7 = test system: DIPGX7 (H3.3 K27M diffuse intrinsic pontine glioma line)
How it was run: as §1

DIPGX9 = test system: DIPGX9 (diffuse intrinsic pontine glioma line)
How it was run: as §1

HGGX39 = test system: HGGX39 (paediatric high-grade glioma line)
How it was run: as §1

HGGX6 = test system: HGGX6 (H3.3 G34R paediatric high-grade glioma line)
How it was run: as §1

HNSC = test system: HNSC
How it was run: as §1

SUDIPGIV = test system: SUDIPGIV (diffuse intrinsic pontine glioma line)
How it was run: as §1

SUDIPGVI = test system: SUDIPGVI (diffuse intrinsic pontine glioma line)
How it was run: as §1

SUDIPGXIII = test system: SUDIPGXIII (diffuse intrinsic pontine glioma line)
How it was run: as §1

SMILES | growth inhibition (DIPGX29) | growth inhibition (DIPGX37) | growth inhibition (DIPGX7) | growth inhibition (DIPGX9) | growth inhibition (HGGX39) | growth inhibition (HGGX6) | growth inhibition (HNSC) | growth inhibition (SUDIPGIV) | growth inhibition (SUDIPGVI) | growth inhibition (SUDIPGXIII)
CCCc1nn(C)c2c(=O)[nH]c(-c3cc(S(=O)(=O)N4CCN(C)CC4)ccc3OCC)nc12 | 0.246% | -4.11% | 0.899% | -0.0138% | 0.834% | -0.171% | 0.834% | -2.48% | 0.71% | -0.097%
CC(=O)Oc1ccccc1C(=O)O | 0.978% | 2.47% | 1.52% | 1.57% | 2.08% | 4% | 0.311% | -1.34% | 2.68% | -16%
CCN(CC)CCOC(=O)C(c1ccccc1)c1ccccc1 | 3.33% | 2.41% | 3.35% | 1.46% | 2.96% | 2.47% | 6.35% | 0.181% | 3% | -1.28%
CO[C@H]1/C=C/O[C@@]2(C)Oc3c(C)c(O)c4c(O)c(c(/C=N/N5CCN(C)CC5)c(O)c4c3C2=O)NC(=O)/C(C)=C\C=C\[C@H](C)[C@H](O)[C@@H](C)[C@@H](O)[C@@H](C)[C@H](OC(C)=O)[C@@H]1C | -0.241% | -0.311% | -0.321% | -1.43% | 0.825% | 3.31% | -3.9% | -0.0069% | -1.69% | 1.7%
CC(=O)Oc1cc2c(s1)CCN(C(C(=O)C1CC1)c1ccccc1F)C2 (stereo not given) | 0.962% | -2.57% | 1.32% | -0.813% | 0.291% | -2.02% | 0.528% | -0.967% | -3.04% | -1.75%
CC[C@H]1OC(=O)[C@H](C)[C@@H](O[C@H]2C[C@@](C)(OC)[C@@H](O)[C@H](C)O2)[C@H](C)[C@@H](O[C@@H]2O[C@H](C)C[C@H](N(C)C)[C@H]2O)[C@](C)(O)C[C@@H](C)CN(C)[C@H](C)[C@@H](O)[C@]1(C)O | 2.6% and 0.58% | 0.972% and 0.639% | 2.78% and -0.0129% | 0.764% and 1.25% | 1.94% and 0.554% | 0.417% and 2.15% | -0.827% and -1.61% | -0.232% and -0.687% | -6.26% and 1.06% | 1.93% and -0.434%
Nc1ccn([C@H]2CC[C@@H](CO)O2)c(=O)n1 | 1.28% | 0.314% | 0.245% | 2.8% | 6.49% | 1.48% | 17.8% | 15.2% | 0.499% | 1.84%
COc1cc(Nc2c(C#N)cnc3cc(OCCCN4CCN(C)CC4)c(OC)cc23)c(Cl)cc1Cl | 8.64% | 2.05% | 4.98% | 6.92% | 9.47% | 10.9% | 41.9% | -1.39% | 8.4% | 1.71%
O=c1n(CCCN2CCN(c3cccc(Cl)c3)CC2)nc2ccccn12 | 3.64% | 2.01% | 4.26% | 3.67% | 4.78% | 3.57% | 6.62% | 2.09% | 4.36% | 0.00306%
CS(=O)(=O)OCCCCOS(C)(=O)=O | 1.61% | 2.89% | 1.75% | 1.86% | 3.01% | 2.25% | -0.43% | 0.215% | 0.662% | 0.839%
Nc1ccc(S(=O)(=O)Nc2ccccn2)cc1 | 0.131% | -0.785% | -0.925% | -0.171% | 0.333% | 0.609% | 0.764% | -1.02% | 1.15% | -1.65%
CCCC(C(=O)OCCN(CC)CC)(c1ccccc1)c1ccccc1 | 3.18% | 1.54% | 2.35% | 0.685% | 0.885% | 3.92% | 4.69% | 1.52% | 1.12% | 2.55%
O=C(O)Cc1cc(I)c(Oc2ccc(O)c(I)c2)c(I)c1 | 1.55% | 4.31% | 0.436% | 0.952% | 2.17% | 1.33% | -1.43% | 3.33% | 2.21% | -14.4%
Nc1nc(=O)c2c([nH]1)NCC(CNc1ccc(C(=O)N[C@@H](CCC(=O)O)C(=O)O)cc1)N2C=O (stereo not given in full) | -0.552% | 0.652% | -1.46% | -0.907% | -0.954% | -0.876% | 0.438% | -1.59% | 0.511% | -0.342%
CC(C)[N+]1(C)[C@@H]2CC[C@H]1C[C@@H](OC(=O)C(CO)c1ccccc1)C2 (stereo not given in full) | -0.758% | 3.5% | 0.48% | 0.945% | 1.73% | 2.16% | -1.56% | -0.725% | 2.4% | 0.743%
NC(Cc1cc(I)c(Oc2cc(I)c(O)c(I)c2)c(I)c1)C(=O)O (stereo not given) | 0.479% | 2.96% | -0.171% | 1.28% | 2.01% | -2.56% | 27.8% | 10.6% | 7.79% | 4.24%
CCOc1nc2cccc(C(=O)OC(C)OC(=O)OC3CCCCC3)c2n1Cc1ccc(-c2ccccc2-c2nn[nH]n2)cc1 (stereo not given) | -1.79% | -1.28% | -1.84% | -0.119% | -0.661% | 0.0529% | -2.55% | -3.13% | -3.95% | -0.781%
Cc1ncc([N+](=O)[O-])n1CC(O)CCl (stereo not given) | 1.6% | -0.696% | 3.64% | 1.89% | 2.83% | 1.22% | 6.21% | 1.59% | 4.35% | 0.346%
CC(C)C(=O)Nc1ccc([N+](=O)[O-])c(C(F)(F)F)c1 | 1.6% | 2.28% | 2.18% | 2.7% | 11.9% | 0.873% | 6.29% | 5.63% | 3.39% | 2.07%
CCCC1O[C@@H]2C[C@H]3[C@@H]4CCC5=CC(=O)C=C[C@]5(C)[C@H]4[C@@H](O)C[C@]3(C)[C@]2(C(=O)CO)O1 (stereo not given in full) | 2.07% | -0.133% | -1.11% | 3.67% | 3.05% | 1.13% | -0.0191% | 40.8% | -5.45% | 18.8%

SMILES | growth inhibition (DIPGX29) | growth inhibition (DIPGX37) | growth inhibition (DIPGX7) | growth inhibition (DIPGX9) | growth inhibition (HGGX39) | growth inhibition (HGGX6) | growth inhibition (HNSC) | growth inhibition (SUDIPGIV) | growth inhibition (SUDIPGVI) | growth inhibition (SUDIPGXIII)
O=S(=O)(O)Oc1ccc(C(c2ccc(OS(=O)(=O)O)cc2)c2ccccn2)cc1 | -1.54% | -1.27% | -2.88% | -1.22% | -0.859% | -1.53% | -1.57% | -2.15% | -2.91% | 0.476%
CNC(CC(C)C)C(=O)NC1C(=O)NC(CC(N)=O)C(=O)NC2C(=O)NC3C(=O)NC(C(=O)NC(C(=O)O)c4cc(O)cc(O)c4-c4cc3ccc4O)C(O)c3ccc(c(Cl)c3)Oc3cc2cc(c3OC2OC(CO)C(O)C(O)C2OC2CC(C)(N)C(O)C(C)O2)Oc2ccc(cc2Cl)C1O (stereo not given) | -1.35% | -1.91% | -1.76% | -1.16% | -1.53% | -2.38% | -0.899% | -0.924% | -4.84% | -0.803%
CN1[C@@H]2CC[C@H]1C[C@@H](OC(c1ccccc1)c1ccccc1)C2 | 4.24% | -1.03% | 6.35% | 2.77% | 6.58% | 5% | 9.97% | 2.1% | 3.58% | 0.606%
COc1ccc(/C=C/C(=O)Nc2ccccc2C(=O)O)cc1OC | -0.16% | 2.16% | 1.32% | -0.609% | -0.29% | -0.75% | 3.65% | 0.158% | -5.28% | -1.02%
CCCC(=O)OCOC(=O)C1=C(C)NC(C)=C(C(=O)OC)C1c1cccc(Cl)c1Cl (stereo not given) | 2.13% | 4.21% | 2.32% | 2.4% | 4.32% | -0.314% | 31.7% | 2.85% | 3.35% | -0.196%
O=C(Nc1cccc2c(=O)cc(-c3nnn[nH]3)oc12)c1ccc(OCCCCc2ccccc2)cc1 | 2.7% | 2.86% | 2.31% | 0.614% | 2.23% | -2.27% | 52.4% | 2.11% | 1.62% | 2.22%
O=c1oc2c(O)c(O)cc3c(=O)oc4c(O)c(O)cc1c4c23 | 1.91% | 2.55% | 2.78% | 2.1% | 1.54% | -1.49% | -1.26% | -0.815% | -0.974% | 1.4%
O=C([O-])c1ccccc1O.[Na+] | 1.02% | 2.5% | 2.56% | 1.21% | 1.15% | -1.22% | 28.2% | 1.6% | -4.02% | 0.791%
CC(C)C[C@H](NC(=O)[C@H](CCc1ccccc1)NC(=O)CN1CCOCC1)C(=O)N[C@@H](Cc1ccccc1)C(=O)N[C@@H](CC(C)C)C(=O)[C@@]1(C)CO1 | 49.4% | 59.1% | 55.8% | 55% | 51.3% | 57.8% | 56.9% | 55% | 52% | 29.5%
C[C@@H](c1ncncc1F)[C@](O)(Cn1cncn1)c1ccc(F)cc1F | 0.619% | -0.0255% | 0.392% | 0.104% | 0.756% | -0.00667% | 1.22% | -1.27% | -1.71% | -0.404%
Cc1cc(=O)[nH]c(=S)[nH]1 | 0.66% | -0.151% | 2.93% | 1.41% | 3.23% | 0.504% | 4.39% | 2.24% | 4.36% | 1.21%
CCN(CC)C(=S)SSC(=S)N(CC)CC | 1.19% | 3.53% | 5.8% | 10.8% | 3.44% | 3.72% | 50% | -0.505% | 1.15% | 0.0312%
CNC1CCCN(c2c(F)cc3c(=O)c(C(=O)O)cn(C4CC4)c3c2OC)C1 (stereo not given) | -0.899% | 0.515% | -0.411% | 1.06% | 0.742% | 1.27% | -1.65% | -0.11% | -0.677% | 0.279%
CC(C)(C)CC(C)(C)c1ccc(O)c(Cc2ccc(Cl)cc2Cl)c1 | 1.52% | -4.36% | 1.89% | 0.915% | 0.861% | -1.71% | 13.3% | 3.83% | -0.854% | 3.25%
CC1(C)Cc2c(-c3ccccc3)c(-c3ccc(Cl)cc3)c(CC(=O)O)n2C1 | 1.89% | 3.9% | 3.38% | 1.48% | 2.51% | -0.994% | 8.73% | 1.41% | 1.99% | 1.12%
CC(=O)OCC(=O)[C@@]12N=C(C)O[C@@H]1C[C@H]1[C@@H]3CCC4=CC(=O)C=C[C@]4(C)[C@H]3[C@@H](O)C[C@@]12C | 2.06% | 0.767% | 0.297% | 4.71% | 3.17% | 0.221% | 1.26% | -3.7% | -1.31% | -1.39%
CS(=O)(=O)Nc1ccc([N+](=O)[O-])cc1Oc1ccccc1 | 0.913% | 1.17% | 0.12% | 0.568% | 2.03% | -1.72% | 27.3% | -3.67% | -1.3% | -2.23%
C[C@@H](O)[C@H]1C(=O)N2C(C(=O)[O-])=C(SC3Cn4cnc[n+]4C3)[C@H](C)[C@H]12 (stereo not given in full) | -0.594% | -1.93% | -0.736% | 0.334% | 0.724% | 2.31% | -1.63% | -0.792% | 0.279% | 1.62%
NC12CC3CC(CC(C3)C1)C2 | 0.311% | -1.43% | 0.524% | 0.931% | 2.31% | 1.23% | -2.35% | 0.117% | 0.782% | -2.09%
CCOC(=O)OC(C)OC1=C(C(=O)Nc2ccccn2)N(C)S(=O)(=O)c2ccccc21 (stereo not given) | -0.868% | 0.235% | -2.67% | -1.56% | -0.486% | -1.42% | -2.72% | -2.47% | -3.26% | -1.05%
